Test results taken from PubChem BioAssay AID1233 (SRMLSC, 2008).
Potency and affinity values are given separately. The source made the active and inactive calls.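 Rule for the calls: active = a dose-response curve fit returns a half-maximal inhibitory concentration, extrapolated values included; inactive = the fit returns no such concentration.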

These molecules were tested against HMG-CoA reductase [Enterococcus faecalis] (UniProt Q9FD70) (assay: inhibitors of E. faecalis class II HMGR, confirmation, biochemical, Enterococcus faecalis (AID 1233)). Conditions: purified E. faecalis HMGR, NADPH absorbance 340 nm kinetics; series mostly up to 100 µM.

outcome, inactive:
Cc1cc(N2C(=O)C(O)=C(C(=O)c3ccco3)C2c2cccnc2)no1 (configuration not stated)
Cc1ccc(/C=C/S(=O)(=O)NCC(=O)O)cc1
O=C(Nc1cccnc1)c1ccc(COc2ccccc2Cl)o1
Cc1ccc2nsnc2c1N
Cc1cc(=O)[nH]c(N/N=C/c2ccc(N(C)C)cc2)n1
COC(=O)CSc1ncc(C#N)c(N)n1
COc1ccc(CSc2nnnn2C)cc1[N+](=O)[O-]
Cc1cc(C(=O)N[C@H](c2ccccc2)[C@@]2(C)C[C@@H]2[C@@H](C)C(=O)Nc2ccc3ccccc3c2)no1
CN(C=O)CP(=O)(O)CN1CCCCC1
O=C(Nc1ccc(Oc2ccccc2)cc1)c1ccc(Cn2c(=O)[nH]c3ccsc3c2=O)cc1
C=CCOc1c(Br)cc(CNc2nccs2)cc1OC
O=C(NCC(=O)N(Cc1cccs1)C(C(=O)NC1CCCC1)c1ccncc1)c1ccco1 (configuration not stated)
CN(c1ccc(C(=O)N2CCCCC2)cc1)S(=O)(=O)c1ccccc1
COc1ccc(C2C(C(C)=O)=C(Nc3ccccc3)CC(C)(O)C2C(C)=O)cc1OC (configuration not stated)
Cc1nn(-c2cc(N3CCCCCC3)ccc2[N+](=O)[O-])c(=O)c2ccccc12
O=C(NCc1cccs1)c1cc2c(s1)CS(=O)(=O)C2
Cc1ccc(OCC(O)CN2C(=O)NC(C)(C)C2=O)cc1 (configuration not stated)
Cc1cc(C)nc(NC(=O)CCCC(=O)O)c1
CCOCC(=O)OCC(=O)Nc1cc(OC)c([N+](=O)[O-])cc1C
Cc1cccc(S(=O)(=O)Nc2ccc(-c3cn4ccccc4n3)cc2)c1
CN(C)S(=O)(=O)N1CCN(S(=O)(=O)N2CCOCC2)CC1
O=C(CC1SCCNC1=O)Nc1ccc(F)c(Cl)c1 (configuration not stated)
CCN(C(=O)Cn1cc(C(F)(F)F)ccc1=O)c1c(N)n(Cc2ccccc2)c(=O)[nH]c1=O
CC(C)CC(O)(CC(C)C)C(=O)NNc1ccccc1
O=[N+]([O-])/C(=C\Nc1ccccc1Cl)S(=O)(=O)c1ccccc1
CN(Cc1ccccc1)c1nc(N)nc(Cl)c1C=O
Cn1c(SCC(=O)N2CCCC2=O)nnc1-c1ccccc1F
Cc1nc2c([nH]1)C1(CCN(Cc3ccccc3)CC1)C(C#N)=C(N)O2
Cc1ccsc1C(=O)C1CCCN(Cc2cc(F)ccc2-n2cccn2)C1 (configuration not stated)
NS(=O)(=O)c1ccc(N2C(=O)C3C4CC(C(Br)C4Br)C3C2=O)cc1 (configuration not stated)
COc1ccc(N2CC(C)(C)C2=O)cc1
COc1cc(OC)c(OC)cc1/C=N/NC(=S)NCCN1CCOCC1
Cc1ccc(NC(=S)NC(=O)CC2CC(C)(C)OC2=O)cc1 (configuration not stated)
N#Cc1c2c(c(-c3ccccc3Cl)[nH]c1=S)CCCC2
CCCn1c(=S)[nH]c2ccccc2c1=O
Cc1ccc(S(=O)(=O)N2CCCCC2)cc1C(=O)N1CCN(c2ccccn2)CC1
Cc1ccc(NC(=O)C(=O)NCc2ccc(/C=N/NC(=O)c3c(C)nc4cc(C)ccn34)o2)cc1
